KB-V1 MDR tox: kills drug-selected multidrug resistant KB-V1 cells | KB-V1 MDR cells viability, CellTiter-Glo, 72 h | Potency, µM (series often up to 46.1 µM), actives largely listed as cytotoxic | actives 3.4% (n = 400,000) | AID 1347076; note: nearly all actives have a fitted effect of over 60% in size
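KB-V1 MDR subline cells in DMEM (phenol-red free, 10% FBS) exposed to compounds in qHTS concentration series for 72 h at 37 degrees C. Viability read by CellTiter-Glo luminescence; concentration-effect curves fitted after normalization and correction.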
HT1080NT lethal: kills 2HG-producing HT-1080-NT fibrosarcoma cells; actives 1.6% (n = 360,000); Potency, µM (top dose mostly 46.1 µM), without a hit: top-dose activity, negative = less viability, hits mostly cytotoxic; HT-1080-NT fibrosarcoma viability, CellTiter-Glo ATP luminescence, 48 h;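 note: NT is the 2HG producing partner of a matched IDH1 knockdown line; 0% = DMSO-treated cells and -100% = media-only wells without cells; nearly all actives have a fitted effect of over 55% in size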
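Luminescent CellTiter-Glo readout after 48 hours of compound exposure at 37 degrees C defined viability of HT-1080-NT cells. Activity was normalized to DMSO wells and cell-free media wells; concentration-response curves were fitted and assigned curve classes.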
KB-3-1 cytotox: KB-3-1 parental cell cytotoxicity | KB-3-1 viability, CellTiter-Glo ATP luminescence, 72 h | Potency, µM (highest dose often 46.1 µM), usual class: cytotoxic | actives 1.4% (n = 400,000) | AID 1347075; note: nearly all actives have a fitted effect of over 60% in size
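KB-3-1 parental drug-naive adenocarcinoma cells in DMEM/10% FBS, incubated 72 h at 37 C with pin-transferred compounds across a concentration series. Viability by CellTiter-Glo luminescence; concentration-response curves fitted after normalization.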
HT1080 IDH1KD tx: HT-1080 IDH1 knockdown cell toxicity (counter line); AID 686971; actives 2% (n = 360,000); HT-1080 IDH1 knockdown viability, ATP luminescence, 48 h; Potency, µM (titrated, usually from 46.1 µM), inactives show at the top dose activity, negative = toxicity, most hits filed as cytotoxic;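 note: 0% = DMSO wells and -100% = cell-free medium wells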
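Using the IDH1-knockdown HT-1080 line run in the same batch and compound series as the NT line, viability after 48 h at 37 °C was determined by CellTiter-Glo luminescence and expressed as % activity.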
TDP1 cell noCPT: qHTS for Inhibitors of human tyrosyl-DNA phosphodiesterase 1 (TDP1): qHTS in cells in absence of CPT; DT40 Tdp1-/- hTDP1 cells, no CPT, ATP luminescence, 48 h; Potency, µM (doses to about 46.2 µM), for inactives: at the highest dose activity change, negative = growth inhibition, actives largely listed as inhibitors; actives 15% (n = 420,000); note: nearly all actives have a fitted effect of over 55% in size
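Chicken DT40 Tdp1-/- cells complemented with human TDP1, screened without camptothecin (DMSO vehicle only), 400 cells/well. Compounds pin-transferred, cells incubated at 37 °C for at least 48 hr. Growth read as ATP-dependent luminescence (CellTiter-Glo, 30 min at RT).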
TDP1 cell CPT: growth inhibition of DT40 Tdp1-/-;hTDP1 cells with camptothecin (screen for TDP1 inhibitors) | chicken DT40 Tdp1-/-;hTDP1 cells + 20 nM CPT, ATP luminescence, 48 h | Potency, µM (series often up to 46.2 µM), inactives show top-dose activity change, negative = growth inhibition, usual class: inhibitors | actives 12% (n = 420,000) | AID 686979; note: nearly all actives have a fitted effect of over 55% in size
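Chicken DT40 Tdp1-/- cells stably complemented with human TDP1 were seeded at 400 cells/well in medium containing 20 nM camptothecin, exposed to pin-transferred compounds, and grown at 37 °C for at least 48 hr. Viability was read as ATP luminescence.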
Numbers without * were called inactive; i = inactive; ? = inconclusive; . = not tested or not shown; [ ] = another dose, or the depositor's remark. This is a sample that favours compounds with a hit; in the whole collection about 19% have one here. Calls come from the whole dose curve; as a rule, active = well fitted curve in the direction sought with a large enough effect; inconclusive = small, poorly fitted or top-dose-only effect, or another doubt; inactive = no such curve, though single readings can be large; an effect the other way counts as inactive or inconclusive. Unless noted, % is set by controls: 0 for no effect and ±100 for the full control effect; potency is the fitted concentration of half-maximal effect.

SMILES	KB-V1 MDR tox	HT1080NT lethal	KB-3-1 cytotox	HT1080 IDH1KD tx	TDP1 cell noCPT	TDP1 cell CPT
COc1cc(Cl)c(C)cc1NC(=O)CCCN1C(=O)C(c2ccccc2)Oc2cccnc21 (stereo not drawn)	i	.	i	.	21µM*	26µM*
CC(C)c1ccccc1-n1c(SCC(=O)c2ccc3c(c2)NC(=O)CO3)nc2ccccc2c1=O	?	-19%	i	-9%	23µM*	18µM*
COc1ccc(N2CCN(C(=O)CS(=O)(=O)c3cccc4nsnc34)CC2)cc1	?	.	i	.	-28%	-14%
Cc1cc(C(=O)COC(=O)C2=NNC(=O)CC2)c(C)n1-c1cccc(C(F)(F)F)c1	i	4%	i	2%	-8%	-28%
CC(C)Cn1c(CN(C)Cc2ccccc2)nc2c1c(=O)n(C)c(=O)n2C	i	-1%	i	-5%	7.3µM*	6.5µM*
Nc1nnc(-c2ccc(Cl)c([N+](=O)[O-])c2)s1	i	1%	i	-1%	?	-22%
O=C(CSc1ccc2ccccc2c1)Nc1nc2ccccc2[nH]1	i	0%	i	-7%	?	-30%
O=C(/C=C/c1ccccc1Cl)NCc1ccccc1	i	-11%	i	-23%	-5%	?
Cc1ccc(Nc2sc(C(=O)c3ccc(F)cc3)c(N)c2S(=O)(=O)c2ccc(C)cc2)cc1	.	.	.	.	?	18µM*
O=[N+]([O-])c1ccc(O)c(C=Nc2ccc3c(c2)OCO3)c1	i	-25%	i	-19%	-9%	-29%
COc1sc(SC)cc1/C=N/NC(=O)c1ccncc1	i	-6%	i	-1%	-26%	-25%
CC1(C)CC2CC(C)(CN2C(=O)c2cccs2)C1 (stereo not drawn)	i	-3%	i	-8%	8.2µM*	?
OC[C@H]1O[C@@H]2O[C@H]3[C@H](O)[C@@H](O)[C@@H](O[C@H]4[C@H](O)[C@@H](O)[C@@H](O[C@H]5[C@H](O)[C@@H](O)[C@@H](O[C@H]6[C@H](O)[C@@H](O)[C@@H](O[C@H]7[C@H](O)[C@@H](O)[C@@H](O[C@H]8[C@H](O)[C@@H](O)[C@@H](O[C@H]1[C@H](O)[C@H]2O)O[C@@H]8CO)O[C@@H]7CO)O[C@@H]6CO)O[C@@H]5CO)O[C@@H]4CO)O[C@@H]3CO	.	.	.	.	-2%	4%
O=C(CSc1nc2ccccc2nc1Cc1ccccc1)Nc1ccccc1C(F)(F)F	i	.	i	.	-12%	-23%
COCC1CCCCN1C(=O)c1ccc2nc(Cc3ccc(OC)c(OC)c3)oc2c1 (stereo not drawn)	i	-4%	i	-4%	?	12µM*
Cc1ccc(C2=NN(S(=O)(=O)c3ccccc3)C(c3ccccc3O)C2)cc1 (stereo not drawn)	?	18µM*	i	?	?	?
COc1ccccc1NC(C)C(=O)c1c[nH]c2ccccc12 (stereo not drawn)	i	.	i	.	?	11µM*
COc1ccc(NC(=O)Nc2ccc3nc([C@@H]4O[C@H](CO)[C@@H](O)[C@H](O)[C@H]4O)[nH]c3c2)cc1OC1CCCC1	i	21%	i	14%	-3%	3%
CC(Sc1nc(-c2ccccc2)cc(C(F)(F)F)n1)C(=O)O (stereo not drawn)	i	0%	i	-6%	-1%	?
CCc1ccc2nc(N(CCCN(C)C)C(=O)c3ccc(S(=O)(=O)N4CCCc5ccccc54)cc3)sc2c1	9.2µM*	?	?	?	?	?
Cc1ccc(CNC(=O)CN2C(=O)C3(SCC(=O)N3c3ccc(F)c(F)c3)c3ccccc32)cc1 (stereo not drawn)	i	.	i	.	?	-27%
CNc1nc(Cl)c(SC)c(NCc2cccc(OC)c2)n1	i	-24%	i	-7%	23µM*	?
COc1ccc2cc(C(=O)C3CCCN(C(=O)c4snnc4C)C3)ccc2c1 (stereo not drawn)	i	-2%	i	4%	23µM*	16µM*
CCc1ccc(NC(=O)C2(c3cccs3)CCOCC2)cc1	i	.	i	.	-30%	-9%
Cc1ccc(-c2nnc3n2N=C(c2ccc(Br)cc2)CS3)cc1	i	-9%	i	0%	?	23µM*
SMILES	KB-V1 MDR tox	HT1080NT lethal	KB-3-1 cytotox	HT1080 IDH1KD tx	TDP1 cell noCPT	TDP1 cell CPT
CCCCCCCC/C=C\C/C=C\C/C=C\CCCC(=O)NCCO	.	.	.	.	-13%[4.12 µM]	-8%[4.12 µM]
CC(=O)CSc1nc(-c2ccccc2)[nH]c1S(=O)(=O)c1ccc(C)cc1	i	.	i	.	3.3µM*	?
CCc1cccc(C)c1NC(=O)CN(C)Cc1ccc(Br)cc1	?	-3%	i	-18%	?	21µM*
Cc1nc2c(C(=O)NCCC(C)C)cnn2c(C)c1Cc1c(F)cccc1Cl	?	.	i	.	23µM*	21µM*
Cc1nc2ccc(NC(=O)c3ccccc3)cc2s1	i	1%	i	-1%	16%	?
Cc1ccc(-c2nnc(SCC(=O)NC(C)(C)C)nc2-c2ccc(C)cc2)cc1	i	.	i	.	?	29µM*
CC(C)C(=O)N1CCC2(CC1)Oc1ccc(F)cc1C(=O)C21CC(c2ccc(Cl)cc2)=NO1 (stereo not drawn)	?	-3%	i	-9%	?	?
CCc1ccc(NC(=O)c2nc3nc(C)cc(C(F)F)n3n2)cc1	i	.	i	.	?	?
COC(=O)C1(C(=O)OC)C[C@H](c2ccc(OC)cc2)N(Cc2ccccc2OC)[C@@H]1c1ccc(OC)cc1	?	-8%	?	-8%	21µM*	?
COc1ccc(C2c3c(ncn(CCCO)c3=N)Oc3ccc4ccccc4c32)cc1 (stereo not drawn)	i	21µM*	?	21µM*	15µM*	21µM*
CCOC(=O)c1ccc(N2C(=O)c3n[nH]c(-c4ccco4)c3C2c2cccc(OC)c2)cc1 (stereo not drawn)	?	.	?	.	18µM*	23µM*
COc1ccc(N2CCN(C(=O)CCc3c(C)nc4cc(-c5ccc(Cl)cc5)nn4c3C)CC2)cc1	i	.	i	.	-29%	2%
COc1ccccc1N1CCN(C(=O)C2CCCN(S(=O)(=O)c3ccc4c(c3)CCCN4C(C)=O)C2)CC1 (stereo not drawn)	i	-11%	?	-6%	8.2µM*	8.2µM*
COC(=O)[C@H]1C2CC3c4[nH]c5ccccc5c4CCN3CC2CC[C@@H]1O (stereo partly drawn)	.	.	.	.	-12%	-3%
COc1c(C)cc(S(=O)(=O)Nc2cccc(-c3ccc(N4CCOCC4)nn3)c2)c(C)c1C	i	.	21µM*	.	?	23µM*

Source: PubChem
